PubChem BioAssay (Tox21)
Several values for one entry are separate records, joined by “and”; a condition that tells them apart may be missing. Identical values can stand only once. Inconclusive results are not listed. Where a structure was tested more than once in an assay, its records may differ in their call. Activity calls are given as the source filed them. Unless noted, calls follow the shape of the dose curve; as a rule, active = well fitted curve in the direction sought with a large enough effect in the repeat runs; inconclusive = weak or mixed curves; inactive = no such curve, though single readings can be large; an effect the other way counts as inactive or inconclusive.

Assays:
[1] = qHTS assay to identify small molecule HDAC inhibitors - cell viability counter screen (AID 1259365); also: series mostly up to about 92 µM; nearly all actives have a fitted effect of over 50% in size
In short: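 To flag cytotoxic hits, 1,500 wild-type HCT-116 cells per well, plated the day before, receive test compounds for 2hr at 37 C before CellTiter-Glo reagent and a luminescence read.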

[2] = qHTS assay to identify small molecule agonists of the sonic hedgehog signaling (Shh) pathway - cell viability counter screen (AID 1259366); also: nearly all actives have a fitted effect of over 50% in size; also: potency is read from the fitted curve at half-maximal effect
In short: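 Fluorescence from CellTiter-Fluor reports live cells in this counter screen. NIH/3T3-derived Gli1-Luc reporter cells receive test compounds for 24hr at 37C; reagent goes in at 23hr.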

[3] = qHTS assay to identify small molecule antagonists of the sonic hedgehog signaling (Shh) pathway - cell viability counter screen (AID 1259367); also: nearly all actives have a fitted effect of over 55% in size; also: potency is read from the fitted curve at half-maximal effect
In short: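 Seed 3T3 Gli1-Luc cells at 2,000 per well; incubate 4 hr; add compound in DMSO, then conditioned medium; incubate at 37C with 5% CO2; add CellTiter-Fluor after 23 hr; read fluorescence 1 hr later.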

[4] = qHTS assay to identify small molecule agonists of the sonic hedgehog signaling (Shh) pathway (AID 1259368; calls by dose curve;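 also: NIH/3T3-derived 3T3Gli1-Luc cells carrying a stable Gli1-driven firefly luciferase reporter; series mostly up to about 92 µM; nearly all actives have a fitted effect of over 15% in size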)
In short: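 Luminescent signal was taken as a measure of Gli1-controlled luciferase expression in stably transfected NIH/3T3-derived cells that had been treated for 24 hr with compounds delivered in DMSO.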

[5] = qHTS assay to identify small molecule agonists of the androgen receptor (AR) signaling pathway in the presence of an antagonist - cell viability counter screen (AID 1259379);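 also: MDA-kb2 human breast cancer cells carrying an MMTV luciferase reporter; series mostly up to about 92 µM; nearly all actives have a fitted effect of over 25% in size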
In short: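 In MDA-kb2 cells (human breast carcinoma, MMTV-luciferase), compounds at 15 concentrations plus 3.0uM nilutamide; 16 hr, 37C, 0% CO2; CellTiter-Fluor fluorescence read for viability.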

[6] = qHTS assay to identify small molecule agonists of the estrogen receptor beta (ER-beta) signaling pathway - cell viability counter screen (AID 1259380); also: nearly all actives have a fitted effect of over 30% in size; also: potency is read from the fitted curve at half-maximal effect
In short: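 Viability of ER-beta-UAS-bla HEK293T cells was determined by CellTiter-Glo luminescence following 16 hr treatment with test compounds at 37C.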

[7] = qHTS assay to identify small molecule antagonists of the estrogen receptor beta (ER-beta) signaling pathway - cell viability counter screen (AID 1259382); also: series mostly up to about 92 µM; nearly all actives have a fitted effect of over 55% in size
In short: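 Tox21 10K library tested in qHTS format on ER-beta-bla HEK293T cells stimulated with 1nM E2; 16 hr treatment at 37C. Same-well CellTiter-Glo luminescence served as the cell viability measure.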

[8] = qHTS assay to identify small molecule agonists or antagonists of the thyroid stimulating hormone receptor (TSHR) signaling pathway - wild type cell line counter screen (AID 1259384; calls by dose curve)
In short: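 Wild-type Hek293 cells, 800/well, 18 h at 37C, then compound with Ro20-1724 for 30 min RT. cAMP by HTRF (cAMP-d2/anti-cAMP cryptate), 1 h RT, fluorescence read. 15 concentrations, triplicates.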

[9] = molecular target: Thyrotropin receptor (Homo sapiens) (UniProt P16473); test: qHTS assay to identify small molecule antagonists of the thyroid stimulating hormone receptor (TSHR) signaling pathway (AID 1259385; calls by dose curve; also: nearly all actives have a fitted effect of over 20% in size)
In short: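 TSHR-HEK293 cells (800/well) plated 18 h, then compounds with Ro20-1724 and TSH at 1.5 ng/mL final, 30 min at room temperature. cAMP quantified by HTRF (cAMP-d2/anti-cAMP-cryptate, 1 h); 15 concentrations in triplicate.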

[10] = qHTS assay to identify small molecule agonists of the estrogen receptor alpha (ER-alpha) signaling pathway in the presence of an antagonist - cell viability counter screen (AID 1259386);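 also: series mostly up to about 92 µM; cells exposed to compounds for 22 h at 37 °C before the viability read; nearly all actives have a fitted effect of over 30% in size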
In short: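 Fluorescent CellTiter-Fluor viability signal from VM7Luc4E2 cells, with the reagent added during the final hour of a 22hr compound exposure at 37C in the presence of 10.0nM ICI-182,780.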

[11] = molecular target: Progesterone receptor (Homo sapiens) (UniProt P06401); test: qHTS assay to identify small molecule agonists of the progesterone receptor (PR) signaling pathway (AID 1346784; calls by dose curve; also: nearly all actives have a fitted effect of over 30% in size; also: potency is read from the fitted curve at half-maximal effect)
In short: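 Seed PR-UAS-bla HEK 293T cells (2% charcoal-stripped FBS), incubate 6 hr at 37C; add compounds in DMSO, 16 hr at 37C; add LiveBLAzer B/G substrate, 2 hr RT; read fluorescence intensity.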

[12] = molecular target: Progesterone receptor (Homo sapiens) (UniProt P06401); test: qHTS assay to identify small molecule antagonists of the progesterone receptor (PR) signaling pathway (AID 1346795; active = well fitted inhibition curve with a large enough effect in the signal ratio in the repeat runs, not every such curve was filed as active; the % refers to the signal ratio; also: potency is read from the fitted curve at half-maximal effect)
In short: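 Screening used a GripTite HEK293T line with PR-responsive UAS-beta-lactamase. Cells were challenged with compound in the presence of 1 nM R5020 final for 16 hr at 37C; B/G FRET substrate, 2 hr room temperature, fluorescence.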

[13] = qHTS assay to identify small molecule antagonists of the progesterone receptor (PR) signaling pathway - cell viability counter screen (AID 1346798); also: series mostly up to about 92 µM; nearly all actives have a fitted effect of over 50% in size
In short: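 Measures cytotoxicity in parallel with the PR antagonist reporter read: HEK293T PR-UAS-bla cells get compound and R5020 for 16 hr, and remaining viable cells are quantified by CellTiter-Glo luminescence.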

[14] = qHTS assay to identify small molecule agonists of the progesterone receptor (PR) signaling pathway - cell viability counter screen (AID 1346799; calls by dose curve; also: nearly all actives have a fitted effect of over 45% in size)
In short: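 Using the same plates as the PR reporter screen, HEK293T PR-UAS-bla cells received compounds for 16 hr at 37C and were then lysed with CellTiter-Glo; luminescence was read 30 min later at room temperature.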

[15] = qHTS assay to identify small molecule antagonists of the TGF-beta/Smad signaling pathway - cell viability counter screen (AID 1346824); also: nearly all actives have a fitted effect of over 50% in size
In short: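 SBE-bla HEK 293T cells, incubated overnight, then compound plus 0.25 ng/mL TGF-beta1 (stock added) for 5 hr at 37 C. Viability was read in the same wells by CellTiter-Glo luminescence after 30 min at room temperature.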

[16] = qHTS assay to identify small molecule antagonists of the sonic hedgehog signaling (Shh) pathway (AID 1259369; calls by dose curve; also: nearly all actives have a fitted effect of over 45% in size; also: potency is read from the fitted curve at half-maximal effect)
In short: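 Screening used 3T3Gli1-Luc cells at 2,000 per well, compounds delivered in DMSO, and conditioned medium as agonist stimulus; plates incubated 24hr at 37 C and 5% CO2 before a 30min luciferase step.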

[17] = molecular target: Estrogen receptor beta (Homo sapiens) (UniProt Q92731); test: qHTS assay to identify small molecule agonists of the estrogen receptor beta (ER-beta) signaling pathway (AID 1259377; active = well fitted activation curve with a large enough effect in the signal ratio in the repeat runs, not every such curve was filed as active; the % refers to the signal ratio)
In short: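 Screening used GripTite ER-beta-UAS-bla cells held in 2% charcoal-stripped FBS medium. After overnight (16 hr) compound incubation at 37C, beta-lactamase activity was detected with a FRET substrate by fluorescence.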

[18] = molecular target: Estrogen receptor beta (Homo sapiens) (UniProt Q92731); test: qHTS assay to identify small molecule antagonists of the estrogen receptor beta (ER-beta) signaling pathway (AID 1259378; active = well fitted inhibition curve with a large enough effect in the signal ratio in the repeat runs, not every such curve was filed as active; the % refers to the signal ratio)
In short: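 ER-beta-UAS-bla HEK293T cells in 2% charcoal-stripped FBS medium treated with compound plus 1nM final 17-beta-estradiol for 16 hr at 37C. Beta-lactamase reporter read by FRET substrate fluorescence after 2 hours at room temperature.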

[19] = molecular target: Estrogen receptor (Homo sapiens) (UniProt P03372); test: qHTS assay to identify small molecule agonists of the estrogen receptor alpha (ER-alpha) signaling pathway in the presence of an antagonist (AID 1259383; calls by dose curve; also: top concentration of the series differs between compounds; nearly all actives have a fitted effect of over 15% in size)
In short: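 In VM7Luc4E2 cells, 4,000 per well, compounds at 15 concentrations were co-incubated 22hr at 37C with 10.0nM final ICI-182,780. Luminescence from the stably transfected 4×ERE-luciferase reporter was recorded 30min after ONE-Glo addition.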

[20] = molecular target: Androgen receptor (Homo sapiens) (UniProt P10275); test: qHTS assay to identify small molecule agonists of the androgen receptor (AR) signaling pathway in the presence of an antagonist (AID 1259381; calls by dose curve; also: nearly all actives have a fitted effect of over 15% in size)
In short: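 Here, 15-concentration compound series were pin-transferred onto MDA-kb2 MMTV-luciferase cells already dosed with nilutamide (3.0uM final). After 16hr at 37C, ONE-Glo was added and luminescence read 30min later at room temperature.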
% is scaled to controls: 0 for no effect and ±100 for the full control effect.

Sequence of Thyrotropin receptor (Homo sapiens) (P16473 whole entry, looked up): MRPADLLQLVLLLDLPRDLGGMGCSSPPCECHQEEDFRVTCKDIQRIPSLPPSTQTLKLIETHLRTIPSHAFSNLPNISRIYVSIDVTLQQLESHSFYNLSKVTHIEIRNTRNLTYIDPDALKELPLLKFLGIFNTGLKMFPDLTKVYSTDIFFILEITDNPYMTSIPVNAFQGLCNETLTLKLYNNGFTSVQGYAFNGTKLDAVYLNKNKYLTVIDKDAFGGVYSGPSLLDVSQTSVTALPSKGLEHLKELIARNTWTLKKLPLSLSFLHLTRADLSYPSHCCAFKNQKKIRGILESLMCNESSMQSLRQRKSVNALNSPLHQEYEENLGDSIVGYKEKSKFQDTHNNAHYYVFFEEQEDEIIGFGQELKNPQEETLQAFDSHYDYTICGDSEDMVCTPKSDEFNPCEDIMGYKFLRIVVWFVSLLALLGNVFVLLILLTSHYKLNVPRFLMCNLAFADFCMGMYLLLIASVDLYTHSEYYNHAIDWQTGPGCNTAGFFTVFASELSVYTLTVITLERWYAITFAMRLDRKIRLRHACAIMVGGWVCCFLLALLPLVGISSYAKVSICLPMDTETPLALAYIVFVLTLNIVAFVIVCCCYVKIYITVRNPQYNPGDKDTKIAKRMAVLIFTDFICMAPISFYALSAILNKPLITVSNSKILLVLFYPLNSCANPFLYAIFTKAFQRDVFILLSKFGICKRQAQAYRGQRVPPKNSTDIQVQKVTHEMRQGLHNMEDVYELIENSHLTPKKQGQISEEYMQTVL
Sequence of Estrogen receptor beta (Homo sapiens) (Q92731 whole entry, looked up): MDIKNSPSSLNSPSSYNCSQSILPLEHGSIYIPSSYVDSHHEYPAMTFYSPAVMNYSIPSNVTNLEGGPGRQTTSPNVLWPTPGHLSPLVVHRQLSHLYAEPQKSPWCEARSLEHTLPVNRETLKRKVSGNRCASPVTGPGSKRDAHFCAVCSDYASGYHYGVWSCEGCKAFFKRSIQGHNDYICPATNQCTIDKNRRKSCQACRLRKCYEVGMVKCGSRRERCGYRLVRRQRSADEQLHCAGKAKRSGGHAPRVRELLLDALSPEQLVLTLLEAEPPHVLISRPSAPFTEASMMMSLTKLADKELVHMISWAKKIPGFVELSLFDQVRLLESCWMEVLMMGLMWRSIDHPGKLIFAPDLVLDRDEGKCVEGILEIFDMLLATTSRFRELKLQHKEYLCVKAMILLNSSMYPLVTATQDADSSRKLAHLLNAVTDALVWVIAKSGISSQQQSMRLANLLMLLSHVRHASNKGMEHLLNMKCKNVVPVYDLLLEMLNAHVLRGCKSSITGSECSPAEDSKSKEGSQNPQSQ
Sequence of Androgen receptor (Homo sapiens) (P10275 whole entry, looked up): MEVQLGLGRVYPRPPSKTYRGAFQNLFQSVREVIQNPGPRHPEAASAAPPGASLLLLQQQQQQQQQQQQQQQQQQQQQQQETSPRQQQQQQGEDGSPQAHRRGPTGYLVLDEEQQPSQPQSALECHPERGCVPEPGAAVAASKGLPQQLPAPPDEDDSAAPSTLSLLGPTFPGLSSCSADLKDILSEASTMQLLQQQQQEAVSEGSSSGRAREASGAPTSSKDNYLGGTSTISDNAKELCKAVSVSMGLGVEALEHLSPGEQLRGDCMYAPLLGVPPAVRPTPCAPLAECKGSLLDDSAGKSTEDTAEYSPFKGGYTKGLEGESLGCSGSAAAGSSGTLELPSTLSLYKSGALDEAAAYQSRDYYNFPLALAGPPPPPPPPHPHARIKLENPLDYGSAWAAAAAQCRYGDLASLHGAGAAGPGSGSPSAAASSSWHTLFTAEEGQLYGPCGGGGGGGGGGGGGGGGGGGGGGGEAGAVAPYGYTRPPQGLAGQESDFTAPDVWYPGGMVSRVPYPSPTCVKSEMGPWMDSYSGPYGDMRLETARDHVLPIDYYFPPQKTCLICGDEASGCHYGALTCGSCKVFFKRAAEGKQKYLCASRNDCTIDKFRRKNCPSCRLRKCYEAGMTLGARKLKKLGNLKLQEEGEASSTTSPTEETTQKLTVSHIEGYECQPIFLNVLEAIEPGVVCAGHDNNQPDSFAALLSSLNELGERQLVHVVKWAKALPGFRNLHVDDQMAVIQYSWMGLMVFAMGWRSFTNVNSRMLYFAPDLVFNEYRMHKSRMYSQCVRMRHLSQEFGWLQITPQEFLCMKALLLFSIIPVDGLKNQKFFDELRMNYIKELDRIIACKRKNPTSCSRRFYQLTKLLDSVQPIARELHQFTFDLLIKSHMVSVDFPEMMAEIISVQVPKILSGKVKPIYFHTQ
Sequence of Estrogen receptor (Homo sapiens) (P03372 whole entry, looked up): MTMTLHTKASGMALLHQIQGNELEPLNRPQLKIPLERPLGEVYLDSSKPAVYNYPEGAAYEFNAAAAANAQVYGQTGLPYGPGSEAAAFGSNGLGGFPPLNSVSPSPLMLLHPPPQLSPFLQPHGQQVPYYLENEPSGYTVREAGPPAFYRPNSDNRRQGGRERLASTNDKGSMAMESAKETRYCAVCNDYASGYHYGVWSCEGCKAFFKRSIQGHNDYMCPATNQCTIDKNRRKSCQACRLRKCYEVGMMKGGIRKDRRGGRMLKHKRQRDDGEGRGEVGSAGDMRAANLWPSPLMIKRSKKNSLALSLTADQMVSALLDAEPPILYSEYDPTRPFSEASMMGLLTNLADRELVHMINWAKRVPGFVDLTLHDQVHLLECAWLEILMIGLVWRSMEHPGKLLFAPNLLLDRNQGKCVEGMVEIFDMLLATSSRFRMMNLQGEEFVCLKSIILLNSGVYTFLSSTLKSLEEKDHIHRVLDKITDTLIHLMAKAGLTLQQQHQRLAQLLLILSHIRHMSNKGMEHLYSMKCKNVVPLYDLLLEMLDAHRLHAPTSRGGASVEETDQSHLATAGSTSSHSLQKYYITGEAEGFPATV
Sequence of Progesterone receptor (Homo sapiens) (P06401 whole entry, looked up): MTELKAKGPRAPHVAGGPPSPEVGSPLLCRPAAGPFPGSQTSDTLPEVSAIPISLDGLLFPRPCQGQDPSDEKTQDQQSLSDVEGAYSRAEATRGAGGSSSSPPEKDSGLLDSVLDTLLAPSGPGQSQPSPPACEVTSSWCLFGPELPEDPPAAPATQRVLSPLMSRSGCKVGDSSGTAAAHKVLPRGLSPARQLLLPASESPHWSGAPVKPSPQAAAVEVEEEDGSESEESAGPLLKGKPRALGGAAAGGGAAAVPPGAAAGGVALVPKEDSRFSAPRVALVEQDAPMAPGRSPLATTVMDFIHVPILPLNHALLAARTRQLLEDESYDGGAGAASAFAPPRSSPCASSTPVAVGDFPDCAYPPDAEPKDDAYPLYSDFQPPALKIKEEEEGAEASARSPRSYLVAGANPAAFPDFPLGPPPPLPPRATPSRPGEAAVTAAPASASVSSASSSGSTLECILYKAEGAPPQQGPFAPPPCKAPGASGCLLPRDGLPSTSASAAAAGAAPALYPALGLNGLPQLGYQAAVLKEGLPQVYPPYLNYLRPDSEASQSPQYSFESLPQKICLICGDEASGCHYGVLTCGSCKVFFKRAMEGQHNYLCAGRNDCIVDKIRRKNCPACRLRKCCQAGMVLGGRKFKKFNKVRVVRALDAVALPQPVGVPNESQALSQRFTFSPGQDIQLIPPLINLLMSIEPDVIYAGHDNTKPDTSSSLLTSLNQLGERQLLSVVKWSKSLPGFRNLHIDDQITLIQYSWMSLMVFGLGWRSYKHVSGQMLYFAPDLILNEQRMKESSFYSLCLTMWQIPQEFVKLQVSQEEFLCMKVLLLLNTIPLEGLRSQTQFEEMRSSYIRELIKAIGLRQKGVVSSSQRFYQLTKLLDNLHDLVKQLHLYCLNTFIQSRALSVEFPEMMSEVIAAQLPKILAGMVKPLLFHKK

NNc1nncc2ccccc12
inactive: outcome [1] | viability change, negative = cytotoxic [2] -0.875% [at 19 µM] | viability change, negative = cytotoxic [3] 1.95% [at 19 µM] | outcome [4] | Potency [5] | activity change, negative = cytotoxicity [6] -0.605% [at 19 µM] | Potency [7] | outcome [8] | Potency [9] | activity change, negative = cytotoxicity [10] -0.882% [at 19 µM] | Potency [11] | activity change, negative = inhibition [12] 9.77% [at 18.9 µM] | activity change, negative = cytotoxicity [13] -14.1% [at 18.9 µM] | activity change, negative = cytotoxicity [14] -14.8% [at 19 µM] | Potency [15]
active: Potency [2] 48.6 µM | Potency [3] 61.1 µM | Potency [6] 21.7 µM | Potency [12] 61.1 µM

O=C=NCCCCCCN=C=O
inactive: outcome [1] | Potency [2] | Potency [3] | outcome [4] | Potency [16] | Potency [17] | Potency [18] | Potency [5] | Potency [6] | Potency [7] | outcome [8] | Potency [9] | Potency [10] | Potency [11] | Potency [12] | Potency [13] | Potency [14] | Potency [15]

CCCCCC(N)=O
inactive: outcome [1] | Potency [2] | Potency [3] | outcome [4] | Potency [16] | Potency [17] | Potency [18] | Potency [5] | Potency [6] | Potency [7] | outcome [8] | Potency [9] | Potency [10] | Potency [11] | Potency [12] | Potency [13] | Potency [14] | Potency [15]

c1ccc2scnc2c1
inactive: outcome [1] | Potency [2] | Potency [3] | outcome [4] | Potency [16] | Potency [17] | Potency [18] | Potency [5] | Potency [6] | Potency [7] | outcome [8] | Potency [9] | Potency [10] | Potency [11] | Potency [12] | Potency [13] | Potency [14] | Potency [15]

Cc1ccc2oc(=O)ccc2c1
inactive: outcome [1] | Potency [2] | Potency [3] | outcome [4] | Potency [16] | Potency [17] | Potency [18] | Potency [5] | Potency [6] | Potency [7] | Potency [19] | outcome [8] | Potency [9] | Potency [10] | Potency [11] | Potency [12] | Potency [13] | Potency [14] | Potency [15]

Cc1ccc(N(C)C)cc1
inactive: outcome [1] | Potency [2] | Potency [3] | outcome [4] | Potency [16] | Potency [17] | Potency [18] | Potency [5] | Potency [6] | Potency [20] | Potency [7] | outcome [8] | Potency [9] | Potency [10] | Potency [11] | Potency [12] | Potency [13] | Potency [14] | Potency [15]

C[Si](O[Si](C)(C)C)O[Si](C)(C)C
inactive: outcome [1] | Potency [2] | Potency [3] | outcome [4] | Potency [16] | Potency [17] | Potency [18] | Potency [5] | Potency [6] | Potency [20] | Potency [7] | outcome [8] | Potency [9] | Potency [10] | Potency [11] | Potency [12] | Potency [13] | Potency [14] | Potency [15]

OCCOCCOCCO
inactive: outcome [1] | Potency [2] | Potency [3] | outcome [4] | Potency [16] | Potency [17] | Potency [18] | Potency [5] | Potency [6] | Potency [20] | Potency [7] | outcome [8] | Potency [9] | Potency [10] | Potency [11] | Potency [12] | Potency [13] | Potency [14] | Potency [15]

CC(=O)Nc1ccccc1
inactive: outcome [1] | Potency [2] | Potency [3] | outcome [4] | Potency [16] | Potency [17] | Potency [18] | Potency [5] | Potency [6] | Potency [7] | outcome [8] | Potency [9] | Potency [10] | Potency [11] | Potency [12] | Potency [13] | Potency [14] | Potency [15]

CC(=O)Nc1cccc(O)c1
inactive: outcome [1] | Potency [2] | Potency [3] | outcome [4] | Potency [16] | Potency [17] | Potency [18] | Potency [5] | Potency [6] | Potency [7] | Potency [19] | outcome [8] | Potency [9] | Potency [10] | Potency [12] | Potency [13] | Potency [14] | Potency [15]
24.2 µM (active) and inactive: Potency [11]

O=C(O)c1ccc2c(c1)C(=O)OC2=O
inactive: outcome [1] | Potency [2] | Potency [3] | outcome [4] | Potency [16] | Potency [17] | Potency [18] | Potency [5] | Potency [6] | Potency [20] | Potency [7] | Potency [19] | outcome [8] | Potency [9] | Potency [10] | Potency [11] | Potency [12] | Potency [13] | Potency [14] | Potency [15]

CC1=C(C)S(=O)(=O)CCS1(=O)=O
active: Potency [16] 21.3 µM and 38.6 µM
inactive: outcome [1] | Potency [2] | Potency [3] | outcome [4] | Potency [17] | Potency [18] | Potency [5] | Potency [6] | Potency [20] | Potency [7] | Potency [19] | Potency [10] | Potency [11] | Potency [12] | Potency [14] | Potency [15]

CCCCC(CC)COC(=O)CCCCC(=O)OCC(CC)CCCC (configuration not stated)
inactive: outcome [1] | Potency [2] | Potency [3] | outcome [4] | Potency [16] | Potency [17] | Potency [18] | Potency [5] | Potency [6] | Potency [7] | Potency [19] | outcome [8] | Potency [9] | Potency [10] | Potency [11] | Potency [12] | Potency [13] | Potency [14] | Potency [15]
